Compound activity: PubChem, National Center for Advancing Translational Sciences (NCATS)
Shown are actives, neighbours in structure and some others; about 7.4% of the full set was active somewhere.
p53 reactivation: mutant p53 re-activation in reporter cells; Potency, µM (series often up to 92.2 µM), usual class: activators; AID 504706; 320,000 tested, 0.063% active; H1299 p53-A138V BP100-luciferase reporter, luminescence, 24 h; note: nearly all actives have a fitted effect of over 45% in size
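H1299 (p53-null), stable ts p53-A138V + BP100-Luc; 1000 cells/well, Opti-MEM/10% FBS; cpd 4 pt, 1:5; 24 h, 37 deg C, 5% CO2; detection reagent 10 min RT; luminescence.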
ELG1 genotoxic: inducers of genotoxicity in HEK293T ELG1-luciferase cells; HEK293T ELG1-luciferase reporter, luminescence, 16 h; 330,000 tested, 1.3% active; Potency, µM (series often up to 46 µM), most hits filed as activators; note: nearly all actives have a fitted effect of over 60% in size
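Reporter readout depends on ELG1 protein level, which increases with genetic stress. After 16 hr compound exposure at 37 °C, luciferase activity was quantified using ONE-Glo.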
Rab9 prom act: Rab9 promoter activation | Huh7 Rab9 promoter-luciferase reporter, luminescence, 24 h | Potency, µM (series often up to 9.22 µM), most hits filed as activators | 320,000 tested, 2.8% active | AID 485297; note: nearly all actives have a fitted effect of over 60% in size
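Steps: seed 1500 Huh7 Rab9-luc cells per well, rest 2 h at 37 °C; add compound in DMSO; incubate 24 h; add luciferase reagent, 10 min ambient; read luminescence.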
SMN2 splice up: enhancers of SMN2 splice variant expression. Potency, µM (highest dose often 46.1 µM), hits mostly activators. HEK293 SMN2-luciferase splicing reporter, luminescence, 30-36 h. AID 1458. 210,000 tested, 2.8% active; note: nearly all actives have a fitted effect of over 55% in size
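qHTS luciferase splicing reporter: luminescence rises when SMN2 exon 7 is included in transfected HEK293 cells. Compound exposure lasted 30-36 h at 37C, with 4.5 mM final sodium butyrate as control, followed by a ONE-Glo read.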
FLuc counter: counter-screen for miR-21 project: firefly luciferase inhibitors or activators | purified FLuc, Km substrates, luminescence inhibition | Potency, µM (titrated, usually from 57.5 µM), hits mostly inhibitors | 360,000 tested, 6.9% active; note: nearly all actives have a fitted effect of over 55% in size
Target sequence (P08659 whole entry, looked up): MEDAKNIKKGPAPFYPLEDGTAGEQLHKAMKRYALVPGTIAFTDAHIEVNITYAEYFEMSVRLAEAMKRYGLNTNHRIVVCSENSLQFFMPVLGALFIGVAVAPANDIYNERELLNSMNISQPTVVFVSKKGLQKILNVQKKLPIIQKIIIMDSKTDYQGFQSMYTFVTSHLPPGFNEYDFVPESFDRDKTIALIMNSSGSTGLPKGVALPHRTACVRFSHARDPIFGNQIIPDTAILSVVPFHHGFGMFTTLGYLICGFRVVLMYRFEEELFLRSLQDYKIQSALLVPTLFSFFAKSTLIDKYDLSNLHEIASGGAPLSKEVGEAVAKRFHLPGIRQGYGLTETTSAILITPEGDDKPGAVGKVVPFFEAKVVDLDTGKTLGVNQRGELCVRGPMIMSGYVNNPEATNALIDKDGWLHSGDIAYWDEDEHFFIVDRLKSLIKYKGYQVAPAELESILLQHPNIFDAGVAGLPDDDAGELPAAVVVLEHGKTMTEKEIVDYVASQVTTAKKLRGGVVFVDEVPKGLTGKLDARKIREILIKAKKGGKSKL
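Purified P. pyralis luciferase, 10 nM final, with Km-level 10 uM D-luciferin and 10 uM ATP in 50 mM Tris acetate pH 7.5, 10 mM Mg acetate, 0.01% Tween-20, 0.05% BSA; 6-point qHTS titration about 60 µM downward; luminescence read.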
NPC1 promoter act: NPC1 promoter activation; 320,000 tested, 2.4% active; Huh7 NPC1 promoter luciferase reporter, 24 h; Potency, µM (doses to about 9.22 µM), hits mostly activators; note: nearly all actives have a fitted effect of over 60% in size
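Huh7 cells stably carrying NPC1 promoter–luciferase, plated in Opti-MEM with 10% FBS for 2 h, were exposed to compound in DMSO for 24 h at 37 °C; luciferase reagent was added for 10 min and luminescence read.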
Of the large screens only hits and unclear results are named; the others gave an inactive call. Calls come from the whole dose curve; as a rule, active = well fitted curve in the direction sought with a large enough effect; inconclusive = small, poorly fitted or top-dose-only effect, or another doubt; inactive = no such curve, though single readings can be large; an effect the other way counts as inactive or inconclusive.

COc1ccccc1NC(=O)c1cc2ccc3cccnc3c2[nH]1	FLuc counter 2.7µM (no result: p53 reactivation, ELG1 genotoxic, Rab9 prom act, SMN2 splice up, NPC1 promoter act)
Cc1ccc(N(Cc2ccccc2)C(=O)c2cccc(F)c2)cc1	FLuc counter 13µM (no result: SMN2 splice up)
O=C(Cc1c(Cl)cccc1Cl)N/N=C/c1cccnc1	none (no result: SMN2 splice up)
Cc1ccc(NC(=O)c2noc3c2CCC3)cc1C	p53 reactivation inconclusive, ELG1 genotoxic inconclusive, Rab9 prom act 0.631µM, SMN2 splice up 2.82µM, FLuc counter 2.39µM, NPC1 promoter act 3.16µM
Cc1cc(C(=O)Nc2cc(C(C)(C)C)on2)c(C)o1	ELG1 genotoxic inconclusive, Rab9 prom act 2.82µM, FLuc counter 9.53µM, NPC1 promoter act inconclusive (no result: SMN2 splice up)
CCc1cc2cc(C(=O)Nc3ccc(F)cc3)sc2s1	p53 reactivation inconclusive, Rab9 prom act 2.5µM, FLuc counter inconclusive, NPC1 promoter act inconclusive
CCCCN(C(=O)CSc1nnc(Nc2ccc(C)c(C)c2)s1)c1c(N)n(Cc2ccccc2)c(=O)[nH]c1=O	SMN2 splice up 22.4µM, FLuc counter 1.07µM
CCn1ccc2cc(S(=O)(=O)N3CCCN(C(=O)Nc4ccc(C)cc4Cl)CC3)ccc21	none (no result: p53 reactivation, ELG1 genotoxic, Rab9 prom act, SMN2 splice up, NPC1 promoter act)
CC(=O)N1CCC(N(CCCOC(C)C)S(=O)(=O)c2ccc([N+](=O)[O-])cc2)CC1	none (no result: SMN2 splice up)
Cc1ccc(N(Cc2ccccc2)C(=O)c2ccc(F)cc2)cc1	none (no result: SMN2 splice up)
CN(C)c1cccc(C(=O)N/N=C/c2ccccc2F)c1	ELG1 genotoxic 1µM, Rab9 prom act 0.35µM, SMN2 splice up 1.4µM, FLuc counter 0.6µM, NPC1 promoter act 0.71µM
Cc1cc(N2CCCCC2)n2nc(C)c(-c3ccccc3)c2n1	FLuc counter 19µM (no result: SMN2 splice up)
COc1ccc(C2=NC(c3ccccc3)CO2)cc1 (centres undefined)	p53 reactivation inconclusive, ELG1 genotoxic inconclusive, Rab9 prom act 3.55µM, SMN2 splice up inconclusive, FLuc counter 1.51µM, NPC1 promoter act 3.16µM
COc1ccc(C(=O)OCC(=O)NC2CC2)cc1OC	none (no result: SMN2 splice up)
Cc1ccc(SCC(=O)Nc2ccc(-c3nc4ccccc4[nH]3)cc2)cc1	ELG1 genotoxic inconclusive, Rab9 prom act inconclusive, SMN2 splice up 5.6µM, NPC1 promoter act inconclusive
O=C(NC(=S)Nc1ccc2oc(=O)ccc2c1)c1ccccc1F	none (no result: SMN2 splice up)
Cc1ccc(C(=O)CC(=O)c2cccc(F)c2)c(O)c1	p53 reactivation inconclusive, ELG1 genotoxic inconclusive, FLuc counter 12µM
CN(Cc1ccccc1Br)C(=O)CSc1nnnn1C1CC1	none (no result: SMN2 splice up)
COc1cc(SC)ccc1C(=O)OCC(=O)NC1CCCC1	ELG1 genotoxic inconclusive, Rab9 prom act inconclusive, FLuc counter 24µM
COc1ccccc1C(=O)O/N=C(\c1ccccc1)c1ccncc1	none
CC(C)(C)c1nc(SCC(=O)Nc2nc3c(s2)CCCC3)c2ccccc2n1	SMN2 splice up 3.2µM
Cc1ccccc1NC(=O)Cc1nnc(SCC(=O)NC2=NCCS2)n1C	none (no result: SMN2 splice up)
Cn1cccc1C(=O)N1CCC2(CCN(C(=O)Nc3ccccc3)CC2)CC1	none (no result: p53 reactivation, ELG1 genotoxic, Rab9 prom act, FLuc counter, NPC1 promoter act)
CCn1c(SCC(=O)NCc2ccco2)nc2ccccc2c1=O	none (no result: SMN2 splice up)
Cc1ccc(S(=O)(=O)N2CCN=C2c2ccccc2)cc1C	none
COc1ccc(-c2noc(C(C)NC(=O)c3ccco3)n2)cc1 (centres undefined)	none (no result: p53 reactivation, ELG1 genotoxic, Rab9 prom act, NPC1 promoter act)
O=C(Nc1cnc2ccccc2c1)C1COc2ccccc2O1 (centres undefined)	ELG1 genotoxic inconclusive, Rab9 prom act 4µM, FLuc counter 13µM
O=C(NCCOc1ccccc1)c1ccc2c(c1)OCO2	ELG1 genotoxic inconclusive, Rab9 prom act 0.28µM, SMN2 splice up 2.5µM, FLuc counter 0.76µM, NPC1 promoter act 0.28µM
Cc1cccc(-c2noc(-c3ccoc3C)n2)c1	ELG1 genotoxic inconclusive, Rab9 prom act 0.71µM, SMN2 splice up inconclusive, FLuc counter 4.8µM, NPC1 promoter act 0.35µM
